Hit rate of the full screen: of about 400,000 compounds, about 2,100 (0.53%) were called active. Roughly 14% stayed inconclusive and do not appear here. No rule for the calls is given here. What follows is part of a selection rich in actives, with near analogues and random picks from the rest.
target: Ataxin-2 (Homo sapiens) (UniProt Q99700); test: qHTS for Inhibitors of ATXN expression.; type: functional
Sequence (Q99700 whole entry): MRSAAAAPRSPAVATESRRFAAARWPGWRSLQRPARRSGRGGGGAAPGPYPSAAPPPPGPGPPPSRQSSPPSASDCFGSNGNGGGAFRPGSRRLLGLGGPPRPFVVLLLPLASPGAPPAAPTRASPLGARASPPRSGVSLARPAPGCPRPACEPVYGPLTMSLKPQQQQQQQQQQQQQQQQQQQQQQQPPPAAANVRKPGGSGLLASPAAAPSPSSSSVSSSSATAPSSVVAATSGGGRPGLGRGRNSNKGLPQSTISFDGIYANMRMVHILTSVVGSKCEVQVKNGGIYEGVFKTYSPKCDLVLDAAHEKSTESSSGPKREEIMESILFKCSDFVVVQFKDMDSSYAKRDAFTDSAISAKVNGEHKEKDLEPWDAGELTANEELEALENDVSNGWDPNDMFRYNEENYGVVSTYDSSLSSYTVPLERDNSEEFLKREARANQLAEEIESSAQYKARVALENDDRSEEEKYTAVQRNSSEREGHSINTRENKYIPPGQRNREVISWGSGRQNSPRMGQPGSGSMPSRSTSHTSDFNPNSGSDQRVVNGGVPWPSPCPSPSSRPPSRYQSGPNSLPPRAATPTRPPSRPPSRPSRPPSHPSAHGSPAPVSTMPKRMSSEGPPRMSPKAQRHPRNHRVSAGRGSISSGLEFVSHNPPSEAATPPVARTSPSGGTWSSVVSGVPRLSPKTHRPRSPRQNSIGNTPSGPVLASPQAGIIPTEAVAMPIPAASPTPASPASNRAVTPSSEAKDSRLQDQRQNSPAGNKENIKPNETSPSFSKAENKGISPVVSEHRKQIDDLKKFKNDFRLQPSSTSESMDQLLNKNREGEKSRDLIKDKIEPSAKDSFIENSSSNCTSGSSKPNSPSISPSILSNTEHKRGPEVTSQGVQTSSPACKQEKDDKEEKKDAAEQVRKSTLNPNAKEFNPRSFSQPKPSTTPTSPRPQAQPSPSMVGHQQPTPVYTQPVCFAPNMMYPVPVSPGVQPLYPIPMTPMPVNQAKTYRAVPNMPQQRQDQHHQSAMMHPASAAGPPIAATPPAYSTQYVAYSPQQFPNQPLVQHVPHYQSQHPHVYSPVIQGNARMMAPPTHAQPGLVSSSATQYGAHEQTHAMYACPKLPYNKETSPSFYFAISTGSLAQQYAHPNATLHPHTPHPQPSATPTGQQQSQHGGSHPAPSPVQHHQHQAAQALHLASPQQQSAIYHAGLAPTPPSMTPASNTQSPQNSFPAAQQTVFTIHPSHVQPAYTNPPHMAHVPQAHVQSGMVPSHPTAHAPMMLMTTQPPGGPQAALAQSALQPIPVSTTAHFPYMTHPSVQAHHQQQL

Compound	Potency
CCOC(=O)c1cc(-c2ccccc2)nc2nc(N3CCCCC3)sc12	inactive
Cn1cnc([N+](=O)[O-])c1S(=O)(=O)Oc1ccccc1	28.2 µM (active)
COc1ccccc1/C=C/C1(C(=O)NC2CCCC2)CC(=O)N1c1ccc(F)cc1 (stereo not drawn)	14.1 µM (active)
O=c1[nH][nH]c(=O)c2c(NS(=O)(=O)c3ccccc3)cccc12	inactive
CCCCCC(=O)N1C[C@@H](n2cc(COC(=O)c3ccccc3)nn2)[C@H](O)C[C@@H]1c1ccc(Cl)cc1	31.6 µM (active)
CC(=O)OCCCNc1cc(Sc2nc3ccccc3s2)c2nonc2c1[N+](=O)[O-]	12.6 µM (active)
Clc1ccc(-n2c(-c3cccc(Br)c3)nc3nc4ccccc4nc32)cc1	inactive
CCCCCc1c(-c2ccccc2F)ncn1CCc1ccccc1OC	28.2 µM (active)
OC(CNC1CCCC1)COc1ccc(-c2ccccc2)cc1 (stereo not drawn)	inactive
CCN(C(=O)CSc1nc2n[nH]c(C)c2c(=N)n1-c1cccc(OC)c1)c1cccc(C)c1	22.4 µM (active)
O=C1C(Cl)=C(NC2CCCCC2)C(=O)N1Cc1ccccc1	inactive
CCCc1cc(NCCOCCO)n2c(nc3ccccc32)c1C#N	inactive
CCCn1c(O)c(C(=O)NCCc2ccc(OC)cc2)c(=O)c2ccccc21	inactive
COc1ccc(C(=O)COC(=O)c2sc(C)nc2C)cc1OC	inactive
COc1cccc(-c2csc(/C(C#N)=C/Nc3cc4oc5ccccc5c4cc3OC)n2)c1	inactive
COc1ccccc1C1c2[nH]c3ccccc3c2CCN1Cc1cnc(C)s1 (stereo not drawn)	inactive
Cc1cc(/C=c2\sc3nc4ccccc4n3c2=O)c(C)n1-c1ccc(C(=O)O)cc1	inactive
Cc1ccc(Cc2c(-c3ccco3)nc3ccc(Cl)cn23)cc1	25.1 µM (active)
CC(=O)c1ccc(F)c(-c2cc(C)cc3c2OC(CNC(=O)c2csc(C)n2)C3)c1 (stereo not drawn)	inactive
CC1(C)Nc2ccccc2C(=O)N1c1ccc(Br)cc1	inactive
CC1C(=O)N2CCCc3cc(NC(=O)CC(C)(C)C)cc1c32 (stereo not drawn)	inactive
COc1ccc(C(=N)NOC(=O)/C=C/c2ccccc2)cc1	inactive
Cc1cc(C(=O)NNc2c(Cl)cccc2Cl)no1	inactive

Compound	Potency
CC(C)c1ccc2[nH]c3c(c2c1)CCC/C3=N\NC(=O)c1ccncc1	inactive
O=C(Nc1nc2n(n1)C(c1ccc(Cl)cc1)C=C(c1ccccc1)N2)c1ccco1 (stereo not drawn)	inactive
CCOc1ccccc1C(=O)N(Cc1ccccc1)Cc1cc2cc3c(cc2nc1O)OCCO3	35.5 µM (active)
Cc1ccc(C(=O)NCCC(C)C)cc1NC(=O)c1nsc2ccccc12	25.1 µM (active)
CCc1cc(=O)oc2cc(OC(=O)CN3C(=O)NC4(CCCC4)C3=O)ccc12	inactive
CCc1nnc(NC(=O)CSc2nc(C)c3c(c2C#N)CCCC3)s1	inactive
CCc1nnc(NC(=O)c2sc3nc4c(cc3c2N)CCCCCC4)s1	inactive
CC(C)(C)c1ccc(C2Sc3ccccc3NC3=C2C(=O)c2ccccc23)cc1 (stereo not drawn)	39.8 µM (active)
CC1=CC(=O)C=C(C)C1=NOC(=O)/C=C\c1ccccc1	inactive
O=C(OCC(=O)N1CCC(Cc2ccccc2)CC1)c1ccccc1F	inactive
Cc1ccc2c(c1)OC(c1ccc3c(c1)OCCO3)CC2=O (stereo not drawn)	inactive
Cc1ccc2nc(NCC(N)=O)nc(-c3ccccc3)c2c1	inactive
CCc1cc2c(C)cc(=O)oc2cc1OC(=O)C1CCCN1C(=O)OC(C)(C)C (stereo not drawn)	inactive
Cc1ccc(N2C(=O)C3C(C(=O)c4ccccc4)=NN(c4ccccc4)C3C2=O)cc1 (stereo not drawn)	inactive
CCn1c(=N)c(C(=O)NCc2cccnc2)cc2c(=O)n3cc(C)ccc3nc21	inactive
NN=C(S)NCCc1ccccc1	inactive
Oc1ccc2ccccc2c1N=Nc1ccccn1	14.1 µM (active)
CCN(CC)c1cc(C)c2cc(NC(=O)c3cc(OC)cc(OC)c3)ccc2n1	35.5 µM (active)
C/C(=N/OC(=O)C1CC1)c1cc(-c2ccc(Cl)cc2)no1	inactive
Cc1cccc(NC2=NC(=O)/C(=C/c3cccnc3)S2)c1	inactive
Cc1cc(N2CCN(C)CC2)nc2ccc(NC(=O)Nc3ccccc3)cc12	17.8 µM (active)
COC(=O)c1cn(C(=O)c2cc(C)cc(C)c2)c2ccccc12	inactive
CCCCN(C)CC(O)Cn1cc(/C=C/C(=O)c2ccc(OC)c(OC)c2)c2ccccc21 (stereo not drawn)	inactive

Compound	Potency
CC12CC3(C)CC(C)(C1)CC(C(=O)NCc1ccccn1)(C2)C3	inactive
CC(C)=CCC/C(C)=C/CNC(=O)C[C@H]1C[C@H](C(=O)N2CCOCC2)[C@@]2(C)c3[nH]c4cc(-c5ccco5)ccc4c3CCN2C1=O	39.8 µM (active)
CCOC(=O)c1cc2c(=O)n3ccccc3nc2n(CCCOC)/c1=N\C(=O)C(C)Oc1ccccc1 (stereo not drawn)	inactive
CCCCCn1c(N)c(C#N)c2nc3ccccc3nc21	inactive
Cc1cccc(COC[C@H](CC(C)C)N2CCN(C(=O)c3ccc(C(C)(C)C)cc3)CCC2=O)c1	39.8 µM (active)
CCCC(=O)NC(c1ccc(OC)cc1)c1ccc2cccnc2c1O (stereo not drawn)	inactive
Cc1cc(NS(=O)(=O)c2ccc(NC(=O)c3cc4cc(Br)ccc4oc3=O)cc2)no1	inactive
O=C(CNC(=O)C1CCCCC1)OCn1nnc2ccccc2c1=O	inactive
CCOc1cc(C(=O)NC2=NCCS2)cc(OCC)c1OCC	inactive
Cc1c2c(n3c(nc4ccccc43)c1C#N)N(CCN1CCOCC1)CC2	inactive
Cc1cccc(N2CCN(C(=O)c3cc4c(=O)n(C)c5ccccc5c4n3C)CC2C)c1 (stereo not drawn)	39.8 µM (active)
CCCc1cc(NC(=O)COC(=O)c2nccnc2N)n(-c2ccccc2)n1	inactive
CS(=O)(=O)c1ncc(Cl)c(C(=O)N(Cc2ccc(Cl)cc2)Cc2ccco2)n1	6.31 µM (active)
O=c1c2ccccc2nc2ccccn12	inactive
CN(C)CCCN1C(=O)c2cccc3c(Br)ccc(c23)C1=O	inactive
COc1cc(/C=N/Nc2ccc([N+](=O)[O-])cc2S(=O)(=O)N2CCOCC2)cc(OC)c1OC	inactive
N#Cc1sc2nc(-c3cccs3)cc(-c3ccccc3)c2c1N	inactive
Cn1c(N)c(C(=O)COC(=O)c2ccccc2C(=O)c2ccc(Cl)c([N+](=O)[O-])c2)c(=O)n(C)c1=O	20 µM (active)
CCOC(=O)Nc1ccc2c3c(cccc13)-c1ccccc1-2	inactive
O=C(O)C1CCN(c2nc(-c3ccccc3)c3cc(Br)ccc3n2)CC1	inactive
Fc1ccc(-c2cc(C(F)(F)C(F)F)n[nH]2)cc1	inactive
COCCOC(=O)c1c(N)n(CCCN2CCOCC2)c2nc3ccccc3nc12	inactive
